The target in test [1] is Lysosomal acid glucosylceramidase (Homo sapiens) (UniProt P04062). Briefly: Glucocerebrosidase-p2 (AID 348; in the data active means potency below about 10 µM; further: potency means the concentration at half of the fitted maximal effect). To be noted: purified GBA, blue fluorogenic substrate, 40 min. The method in brief:
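Normal human glucocerebrosidase (0.2 nM) with blue fluorogenic substrate (80 uM final) in citrate/phosphate pH 5.9 with 10mM sodium taurocholate, 0.01% tween-20; 40 min RT, NaOH/glycine stop; fluorescence Ex 365/Em 440; AC50 from a titration from 0.6 nM upwards.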

A short description of test [2]: AP1 Signaling Pathway (AID 357).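 Further: ME-180 reporter cells stimulated with EGF at its EC50 level; on the % scale 0 is the no-effect control and ±100 the full control effect.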 To be noted: ME-180 AP-1-bla reporter, EGF-induced, beta-lactamase ratio, 5 h; at 7.69 µM (top of the series) unless noted. An outline of the steps: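 A ratiometric CCF4 readout (405 nm excitation; 460 and 530 nm emission) quantified AP-1-driven beta-lactamase in ME-180 cells after 5 h with compound and EC50 EGF; AC50 values were derived for activators and inhibitors.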

For test [3], the target named is Cytochrome P450 1A2 (Homo sapiens) (UniProt P05177). Briefly: p450-cyp1a2 (AID 410; calls by dose curve; further: potency means the concentration at half of the fitted maximal effect;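 on activity change, negative = inhibition: -100% = full effect of reference inhibitor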). To be noted: recombinant CYP1A2, luciferin-ME demethylation, luminescence; series mostly up to 57 µM. An outline of the steps: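 20nM CYP1A2, 100uM Luciferin-ME (=Km), 100mM KPO4; cpd 10 min RT; +NADPH regen, 60 min RT; stop/detect 20 min; luminescence. Normalized to furafylline 57 uM = full inhibition.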

Test [4] in a line: NFAT Signaling Pathway (AID 444).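 Further: carbachol stimulus at about its EC50 of 1 µM final; on the % scale 0 is the no-effect control and ±100 the full control effect.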 Conditions: Jurkat NFAT-bla M1, carbachol, beta-lactamase ratio, 5 h; at 7.69 µM (top of the series) unless noted. An outline of the steps:
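Jurkat cells carrying an NFAT-driven β-lactamase reporter and co-transfected muscarinic M1 receptor were treated with compound plus carbachol (1 uM final, an EC50 level) for 5 h at 37 °C. CCF4 loading followed for 1 h at RT; 460/530 nm ratio gave %activity.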

Test [5] is described as follows: Stat Signaling Pathway (AID 446).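 Further: ME-180 cervical cancer cells given 40 pM IL-6 alongside compound; SIE-controlled beta-lactamase reporter measured as 460/530 nm FRET emission ratio; on the % scale 0 is the no-effect control and ±100 the full control effect.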 Conditions: ME-180 SIE beta-lactamase reporter, IL-6 stimulated, 5 h; at 7.69 µM (top of the series) unless noted. The method in brief:
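Overnight-plated ME-180 cells bearing a STAT Inducible Element beta-lactamase reporter; 5 h co-exposure to compound and 40 pM IL-6; values normalized to 300 pM IL-6 and 125 nM JAK inhibitor controls.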

The target of test [6] is Glucocorticoid receptor (Homo sapiens) (UniProt P04150). In words: GR-EFC Redistribution (AID 451; calls by dose curve; further: potency means the concentration at half of the fitted maximal effect). To be noted: CHO-K1 GR-EFC translocation, beta-gal luminescence, 2 h. An outline of the steps: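 CHO-K1 cells stably expressing nuclear-localized β-gal enzyme acceptor and GR fused C-terminally to the enzyme donor fragment; ligand-driven nuclear translocation restores β-gal by complementation. Compounds titrated up to 46 uM final, 2 h at 37 °C; luminescence read.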

In test [7] the target is Mitogen-activated protein kinase 10 (Mus musculus) (UniProt Q61831). Briefly: JNK3 AlphaScreen Assay (AID 530).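 Further: kinase came from lysate of stimulated human HepG2 cells; signal reports phosphorylation of biotinylated GST-cJun 1-79 at Ser73 with 10 µM ATP; on the % scale 0 is the no-effect control and ±100 the full control effect.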 Conditions: JNK3 lysate, c-Jun phosphorylation; series mostly up to 57.1 µM. The method in brief:
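Biotinylated GST-cJun(1-79) served as substrate for JNK3 in HepG2 lysates stimulated with IL-1beta and TNF-alpha. ATP was 10 uM final, pH 7.6. Ser73 phosphorylation was quantified by AlphaScreen (680 nm excitation).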

Test [8] has as its target 3',5'-cyclic-AMP phosphodiesterase 4B (Homo sapiens) (UniProt Q07343). Briefly: qHTS Assay for Inhibitors of PDE-IV (AID 607; active means well fitted activation curve with a large enough effect in the main read-out, with a control signal flat, not every such curve was filed as active; further: % of control where 0% means no effect). Conditions: HEK293 ACTOne CNG channel cells, membrane potential fluorescence; series mostly up to 22.9 µM. An outline of the steps:
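Live HEK293 cells with a modified cyclic nucleotide-gated (CNG) channel report intracellular cAMP via membrane-potential dye fluorescence (ex 535/em 590 nm). Endogenous PDE-IV was targeted. Compounds were tested at up to 22.9 uM final; RO 20-1724 100 uM served as control.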
On the technique in general: In qHTS, concentration-response curves come from the screen itself.

For test [9], the target named is Cytochrome P450 3A4 (Homo sapiens) (UniProt P08684). Briefly: qHTS Assay for Inhibitors and Substrates of Cytochrome P450 3A4 (AID 884; active means well fitted curve in the direction sought with a large enough effect; an effect the other way counts as inactive or inconclusive; further: nearly all actives have a fitted effect of over 50% in size; further: potency means the concentration at half of the fitted maximal effect). Conditions: recombinant CYP3A4, Luciferin-PPXE luminescence; series mostly up to 57.1 µM. An outline of the steps:
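Luminescent readout of luciferin produced by CYP3A4 (20 nM) dealkylation of Luciferin-PPXE, 25 uM (its KM). NADPH-driven reaction ran 60 min at RT after 10 min compound preincubation; data scaled to 57 uM ketoconazole as 100% inhibition.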

Test [10] has the same target. In words: qHTS Assay for Activators of Cytochrome P450 3A4 (AID 885; active means well fitted curve in the direction sought with a large enough effect; an effect the other way counts as inactive or inconclusive; further: nearly all actives have a fitted effect of over 65% in size). To be noted: recombinant CYP3A4, Luciferin-PPXE luminescence, 60 min; series mostly up to 57.1 µM. An outline of the steps: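 Using 20nM recombinant human CYP3A4 in potassium phosphate (200mM), substrate Luciferin-PPXE at 25uM, luminescent luciferin detection followed a 60-min RT NADPH reaction; data scaled to 57 uM ketoconazole.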

The target in test [11] is Cytochrome P450 2C19 (Homo sapiens) (UniProt P33261). Briefly: qHTS Assay for Inhibitors and Substrates of Cytochrome P450 2C19 (AID 899; active means well fitted curve in the direction sought with a large enough effect; an effect the other way counts as inactive or inconclusive; further: nearly all actives have a fitted effect of over 60% in size; further: potency means the concentration at half of the fitted maximal effect). Conditions: recombinant CYP2C19, luciferin-H EGE luminescence; series mostly up to 57.1 µM. The method in brief:
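NADPH-dependent conversion of Luciferin-H EGE (10uM, at KM) by 5nM enzyme in 50mM KPO4, 60 min at 37C following 10 min compound preincubation. Stopped with luciferin detection buffer; luminescence read after 20 min.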

A short description of test [12]: Confirmation and Secondary Assay for Modulators of Hemoglobin Beta Chain Splicing at IVS2 654 locus (AID 910; active means well fitted curve in the direction sought with a large enough effect; an effect the other way counts as inactive or inconclusive;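 further: per-well total GFP intensity by laser scanning cytometry after 2-day treatment; % of control where 0% means no effect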). To be noted: HeLa EGFP-654 splicing reporter, GFP fluorescence, 48 h; series mostly up to 38.3 µM. The method in brief:
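HeLa cells stably carrying EGFP interrupted by mutant beta-globin IVS2-654 intron (CMV-driven) were treated with compound for 2 days at 37C; corrected splicing was scored as total peak GFP intensity per well (488 nm excitation, 500-520 nm emission).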

A short description of test [13]: qHTS Assay for Identification of Small Molecule Agonists for Hypoxia Response Element Signaling Pathway (AID 914; active means well fitted activation curve with a large enough effect in the signal ratio, with a control signal flat, not every such curve was filed as active; the % refers to the signal ratio; further: % of control where 0% means no effect). To be noted: ME-180 (cervical carcinoma) HRE-bla reporter, beta-lactamase ratio, CoCl2, 17 h; activation: hits give high values. The method in brief:
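AC50 values come from titration-series %Activity, taken as the 460/530nm ratio of CCF4 fluorescence (excitation 405nm). CellSensor HRE-bla ME-180 cells were treated 17 hours at 37 C with compound plus an EC50 level of CoCl2.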

The target in test [14] is Ubiquitin carboxyl-terminal hydrolase 1 (Homo sapiens) (UniProt O94782). Briefly: Inhibitors of USP1/UAF1: Pilot qHTS (AID 504865; active means well fitted curve in the direction sought with a large enough effect; an effect the other way counts as inactive or inconclusive;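 further: rhodamine fluorescence freed from ubiquitin-rhodamine substrate followed over time; top concentration of the series differs between compounds; on the % scale 0 is the no-effect control and ±100 the full control effect; nearly all actives have a fitted effect of over 35% in size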). To be noted: purified USP1/UAF1, Ub-rhodamine cleavage fluorescence; series mostly up to 54.9 µM. The method in brief: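 1nM USP1/UAF1 + cpd, 15 min RT; start w/ Ub-Rho 150nM final; kinetic FL 480/540 nm, 6 reads q60 s. Buffer 50mM HEPES pH 7.8, 0.5mM EDTA, 1mM TCEP, 0.01% Tween-20, 0.1 mg/ml BSA.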

Test [15] is described as follows: Primary qHTS for small molecule stabilizers of the endoplasmic reticulum resident proteome: Secreted ER Calcium Modulated Protein (SERCaMP) assay (AID 1508630; active means well fitted curve in the direction sought with a large enough effect; an effect the other way counts as inactive or inconclusive; further: on the % scale 0 is the no-effect control and ±100 the full control effect). Conditions: SH-SY5Y GLuc-SERCaMP (Gaussia luciferase released on ER calcium loss) secretion, thapsigargin, luminescence; series mostly up to 38.4 µM. The method in brief: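 The SH-SY5Y reporter protocol was run at 3 concentrations up to 38.3 uM (primary) or 11 concentrations (follow-up): 16 h compound, 100 nM thapsigargin for 4 h, then extracellular luciferase luminescence.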

Test [16] concerns the target Cytochrome P450 2C9 (Homo sapiens) (UniProt P11712). Briefly: qHTS Assay for Inhibitors and Substrates of Cytochrome P450 2C9 (AID 883; active means well fitted curve in the direction sought with a large enough effect; an effect the other way counts as inactive or inconclusive; further: on the % scale 0 is the no-effect control and ±100 the full control effect; nearly all actives have a fitted effect of over 60% in size). To be noted: recombinant CYP2C9, luciferin-H luminescence, 60 min; series mostly up to 57.1 µM. The method in brief:
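A luminogenic readout tracked human CYP2C9 (10nM) converting deoxyluciferin (100uM, at KM) in 25mM KPO4 during 60 min at 37C with regenerated NADPH. Values normalized to 57uM sulphaphenazole as complete inhibition.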

Test [17] deals with Cytochrome P450 2D6 (Homo sapiens) (UniProt P10635). In words: qHTS Assay for Inhibitors and Substrates of Cytochrome P450 2D6 (AID 891; active means well fitted curve in the direction sought with a large enough effect; an effect the other way counts as inactive or inconclusive;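 further: luciferin methyl ether substrate demethylated by CYP2D6 with NADPH regeneration; on the % scale 0 is the no-effect control and ±100 the full control effect; nearly all actives have a fitted effect of over 60% in size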). Conditions: recombinant CYP2D6, luciferin-ME EGE luminescence; series mostly up to 57.1 µM. An outline of the steps:
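Luminescent read-out of luciferin formed by 5 nM human CYP2D6 demethylating 30 uM Luciferin-ME EGE (Km level) over 60 min at room temperature after NADPH regeneration addition. Data normalized to full inhibition by 1.43 uM quinidine.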

Seven compounds from PubChem BioAssay (NCATS) can be followed below.

Values without a mark were called inactive. Results filed as inconclusive are left out. Calls of active or inactive are those of the source. Unless noted, the call rests on the fitted dose curve; in most records, active means well fitted curve in either direction with a large enough effect (not every such curve was filed as active); inconclusive means small, poorly fitted or top-dose-only effect, or another doubt; inactive means flat fitted curve, though single readings scatter. Where only a bound is given, the exact number is not on record here.

Chain of Cytochrome P450 1A2 (Homo sapiens) (P05177 whole entry, looked up): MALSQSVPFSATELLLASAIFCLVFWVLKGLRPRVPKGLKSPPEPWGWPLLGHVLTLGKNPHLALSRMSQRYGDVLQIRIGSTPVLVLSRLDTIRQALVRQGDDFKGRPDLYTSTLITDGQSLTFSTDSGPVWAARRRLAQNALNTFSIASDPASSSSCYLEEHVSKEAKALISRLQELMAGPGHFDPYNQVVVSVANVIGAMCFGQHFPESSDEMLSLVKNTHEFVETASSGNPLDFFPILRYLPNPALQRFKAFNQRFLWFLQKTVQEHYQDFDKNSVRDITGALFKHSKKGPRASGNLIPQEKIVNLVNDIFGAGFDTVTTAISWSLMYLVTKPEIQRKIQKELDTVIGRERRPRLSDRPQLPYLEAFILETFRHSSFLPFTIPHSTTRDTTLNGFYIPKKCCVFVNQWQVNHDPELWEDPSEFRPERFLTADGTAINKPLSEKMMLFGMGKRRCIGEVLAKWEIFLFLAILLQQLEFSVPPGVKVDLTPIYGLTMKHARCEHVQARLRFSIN
Chain of Cytochrome P450 2C19 (Homo sapiens) (P33261 whole entry, looked up): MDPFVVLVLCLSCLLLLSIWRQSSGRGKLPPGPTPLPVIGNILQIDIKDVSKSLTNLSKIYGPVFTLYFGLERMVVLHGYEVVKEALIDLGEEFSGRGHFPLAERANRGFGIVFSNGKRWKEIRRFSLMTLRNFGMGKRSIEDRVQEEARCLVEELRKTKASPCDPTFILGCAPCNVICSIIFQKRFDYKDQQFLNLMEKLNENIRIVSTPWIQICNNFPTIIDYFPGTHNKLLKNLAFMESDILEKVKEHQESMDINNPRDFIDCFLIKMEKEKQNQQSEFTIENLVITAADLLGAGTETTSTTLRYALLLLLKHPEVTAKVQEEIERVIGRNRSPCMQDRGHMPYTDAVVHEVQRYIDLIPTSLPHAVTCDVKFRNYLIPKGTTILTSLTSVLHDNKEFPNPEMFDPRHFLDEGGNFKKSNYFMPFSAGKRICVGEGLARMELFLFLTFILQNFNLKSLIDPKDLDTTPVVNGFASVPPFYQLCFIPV
Chain of 3',5'-cyclic-AMP phosphodiesterase 4B (Homo sapiens) (Q07343 whole entry, looked up): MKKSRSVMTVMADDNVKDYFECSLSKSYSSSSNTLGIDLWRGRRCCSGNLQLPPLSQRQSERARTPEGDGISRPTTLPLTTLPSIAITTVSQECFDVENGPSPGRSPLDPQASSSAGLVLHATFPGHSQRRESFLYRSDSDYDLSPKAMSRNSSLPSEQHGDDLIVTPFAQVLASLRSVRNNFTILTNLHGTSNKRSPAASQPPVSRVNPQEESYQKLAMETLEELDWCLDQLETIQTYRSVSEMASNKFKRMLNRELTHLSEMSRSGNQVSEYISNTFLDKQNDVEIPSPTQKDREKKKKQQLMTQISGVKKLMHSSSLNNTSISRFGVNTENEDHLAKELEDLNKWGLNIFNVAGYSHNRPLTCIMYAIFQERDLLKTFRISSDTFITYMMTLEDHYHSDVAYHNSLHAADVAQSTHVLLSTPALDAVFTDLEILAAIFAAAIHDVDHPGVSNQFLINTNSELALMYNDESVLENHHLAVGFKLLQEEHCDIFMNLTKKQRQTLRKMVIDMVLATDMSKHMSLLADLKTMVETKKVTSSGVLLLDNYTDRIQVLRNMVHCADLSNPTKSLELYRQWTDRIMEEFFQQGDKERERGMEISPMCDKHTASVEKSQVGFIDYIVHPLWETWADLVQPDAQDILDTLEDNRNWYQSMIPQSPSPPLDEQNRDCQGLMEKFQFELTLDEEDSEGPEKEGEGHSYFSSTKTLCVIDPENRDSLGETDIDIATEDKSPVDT
Chain of Lysosomal acid glucosylceramidase (Homo sapiens) (P04062 whole entry, looked up): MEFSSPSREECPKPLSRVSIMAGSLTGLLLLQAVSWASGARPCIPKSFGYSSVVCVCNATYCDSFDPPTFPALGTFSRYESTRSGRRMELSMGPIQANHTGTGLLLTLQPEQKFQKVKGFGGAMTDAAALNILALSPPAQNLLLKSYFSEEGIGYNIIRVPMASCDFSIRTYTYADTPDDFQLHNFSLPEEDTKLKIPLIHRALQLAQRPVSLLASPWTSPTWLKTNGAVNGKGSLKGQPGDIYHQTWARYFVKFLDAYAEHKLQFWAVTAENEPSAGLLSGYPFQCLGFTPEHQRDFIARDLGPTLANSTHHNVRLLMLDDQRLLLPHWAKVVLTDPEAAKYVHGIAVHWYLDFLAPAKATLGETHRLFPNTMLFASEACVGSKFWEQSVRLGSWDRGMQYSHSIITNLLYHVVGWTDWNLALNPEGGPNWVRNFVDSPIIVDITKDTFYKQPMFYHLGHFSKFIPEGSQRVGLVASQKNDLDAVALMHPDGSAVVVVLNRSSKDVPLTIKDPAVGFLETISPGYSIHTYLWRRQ
Chain of Glucocorticoid receptor (Homo sapiens) (P04150 whole entry, looked up, the tested form may be a part): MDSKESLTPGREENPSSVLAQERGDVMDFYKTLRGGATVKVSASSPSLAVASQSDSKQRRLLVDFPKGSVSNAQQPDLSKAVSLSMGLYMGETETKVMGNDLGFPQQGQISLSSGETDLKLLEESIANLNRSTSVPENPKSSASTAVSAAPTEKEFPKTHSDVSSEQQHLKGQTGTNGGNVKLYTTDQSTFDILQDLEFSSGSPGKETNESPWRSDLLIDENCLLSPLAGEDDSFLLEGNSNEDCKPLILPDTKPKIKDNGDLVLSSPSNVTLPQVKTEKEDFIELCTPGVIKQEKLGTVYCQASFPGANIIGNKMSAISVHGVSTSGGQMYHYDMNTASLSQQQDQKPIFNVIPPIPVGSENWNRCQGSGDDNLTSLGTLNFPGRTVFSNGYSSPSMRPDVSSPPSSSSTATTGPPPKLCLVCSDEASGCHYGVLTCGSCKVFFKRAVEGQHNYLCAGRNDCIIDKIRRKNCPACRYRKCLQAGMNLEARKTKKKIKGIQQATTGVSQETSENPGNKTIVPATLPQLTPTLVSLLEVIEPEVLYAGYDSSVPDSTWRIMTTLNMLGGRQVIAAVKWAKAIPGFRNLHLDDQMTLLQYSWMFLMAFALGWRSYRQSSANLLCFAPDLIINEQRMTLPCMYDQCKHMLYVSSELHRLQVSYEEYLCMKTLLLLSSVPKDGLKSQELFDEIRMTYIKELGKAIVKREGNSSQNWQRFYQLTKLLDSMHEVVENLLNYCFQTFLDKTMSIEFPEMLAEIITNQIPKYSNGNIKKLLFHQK
Chain of Ubiquitin carboxyl-terminal hydrolase 1 (Homo sapiens) (O94782 whole entry, looked up): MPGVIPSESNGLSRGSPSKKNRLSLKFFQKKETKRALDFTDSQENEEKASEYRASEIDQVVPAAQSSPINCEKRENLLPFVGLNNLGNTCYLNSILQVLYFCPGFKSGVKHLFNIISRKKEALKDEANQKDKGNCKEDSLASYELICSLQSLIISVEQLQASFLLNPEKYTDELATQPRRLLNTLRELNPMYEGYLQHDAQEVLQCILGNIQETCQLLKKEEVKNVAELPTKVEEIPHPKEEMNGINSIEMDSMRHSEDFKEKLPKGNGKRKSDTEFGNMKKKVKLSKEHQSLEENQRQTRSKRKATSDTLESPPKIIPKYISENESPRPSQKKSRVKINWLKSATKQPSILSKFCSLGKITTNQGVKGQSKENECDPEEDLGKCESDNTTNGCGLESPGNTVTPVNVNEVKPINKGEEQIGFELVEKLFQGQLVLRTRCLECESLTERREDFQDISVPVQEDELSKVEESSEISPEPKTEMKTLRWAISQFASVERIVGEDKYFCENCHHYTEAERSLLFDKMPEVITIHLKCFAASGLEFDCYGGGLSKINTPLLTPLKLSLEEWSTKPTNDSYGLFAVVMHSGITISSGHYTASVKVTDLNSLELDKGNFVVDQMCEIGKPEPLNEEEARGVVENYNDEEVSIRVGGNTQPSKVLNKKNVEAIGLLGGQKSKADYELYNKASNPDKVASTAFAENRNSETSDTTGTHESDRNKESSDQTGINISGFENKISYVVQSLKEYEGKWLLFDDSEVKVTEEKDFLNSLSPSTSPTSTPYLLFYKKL
Chain of Cytochrome P450 3A4 (Homo sapiens) (P08684 whole entry, looked up): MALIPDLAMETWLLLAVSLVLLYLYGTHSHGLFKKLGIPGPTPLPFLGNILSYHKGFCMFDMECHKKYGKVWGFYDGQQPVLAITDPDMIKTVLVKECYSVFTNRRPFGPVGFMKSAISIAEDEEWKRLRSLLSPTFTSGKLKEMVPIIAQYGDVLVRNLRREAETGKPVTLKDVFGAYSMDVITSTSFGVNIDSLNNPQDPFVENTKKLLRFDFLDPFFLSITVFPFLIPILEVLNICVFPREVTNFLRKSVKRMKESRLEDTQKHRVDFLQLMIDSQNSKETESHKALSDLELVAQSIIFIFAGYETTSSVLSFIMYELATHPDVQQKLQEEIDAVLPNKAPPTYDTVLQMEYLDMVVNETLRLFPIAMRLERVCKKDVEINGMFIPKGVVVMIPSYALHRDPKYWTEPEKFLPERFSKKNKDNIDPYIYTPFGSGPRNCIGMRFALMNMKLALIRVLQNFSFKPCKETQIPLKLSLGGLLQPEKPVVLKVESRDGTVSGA
Chain of Cytochrome P450 2D6 (Homo sapiens) (P10635 whole entry, looked up): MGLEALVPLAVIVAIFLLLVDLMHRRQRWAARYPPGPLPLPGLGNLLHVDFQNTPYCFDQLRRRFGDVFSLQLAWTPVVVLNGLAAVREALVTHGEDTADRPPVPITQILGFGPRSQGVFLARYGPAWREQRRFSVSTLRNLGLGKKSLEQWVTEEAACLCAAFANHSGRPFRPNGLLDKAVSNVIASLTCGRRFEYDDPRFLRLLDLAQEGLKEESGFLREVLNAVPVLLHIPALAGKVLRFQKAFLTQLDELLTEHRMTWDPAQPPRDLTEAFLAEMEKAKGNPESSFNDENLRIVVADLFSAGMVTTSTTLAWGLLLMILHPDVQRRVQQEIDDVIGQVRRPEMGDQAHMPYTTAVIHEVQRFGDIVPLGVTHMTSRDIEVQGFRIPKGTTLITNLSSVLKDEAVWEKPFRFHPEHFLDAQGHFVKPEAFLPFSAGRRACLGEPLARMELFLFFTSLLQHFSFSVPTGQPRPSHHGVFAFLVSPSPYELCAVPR

Regarding `Cc1cccc(CNc2ncncc2-c2cccc(NS(C)(=O)=O)c2)c1`, the Potency in test [1] was greater than 11.4 µM; in [3] it was 12.6 µM (active); in test [6], greater than 46 µM; in test [9] it was 0.158 µM (active); in test [11], 6.31 µM (active). Further, the activity change, negative = inhibition was -5.04% in [2] and 8.42% in test [4]. The activity, negative = inhibition in [5] was 0.163%. Further, the Potency entry in test [7], in test [8], in [10], in test [12] and in test [14] was “inactive” throughout. Moreover, the activation in test [13] is 3.55%. The outcome in [15] was inactive.

Regarding `CC(=O)N1CCC2(CC1)CCN(c1ccc(-c3ccccc3)cc1)CC2`, the Potency is greater than 11.4 µM in [1], 10 µM (active) in test [3] and greater than 46 µM in test [6]. Moreover, the activity change, negative = inhibition in [2] is 47.5%; in [4], -28%. Besides, the activity, negative = inhibition in test [5] is -16.9%. For the same compound, the Potency result in [7] and in test [8] was “inactive” in each case. In test [15], the result was inactive.

On to `c1ccc2c(NC3CC3)nc(-c3ccoc3)nc2c1`, for which the Potency in test [1] is 3.8 µM (active); in test [3] it was 0.316 µM (active); in test [6] it was greater than 46 µM; in test [9], 3.98 µM (active). Also, the activity change, negative = inhibition in test [2] was 14.4%; in test [4] it was -16.4%. Also, in test [5], the activity, negative = inhibition was -5.96%. Moreover, the Potency result in [7], in test [10] and in test [14] was “inactive” throughout. Moreover, the outcome in test [15] was inactive.

In the case of `Cn1cc(-c2nc3cncnc3n(CCN)c2=O)c2ccccc21`, the Potency is greater than 11.4 µM in test [1], 6.31 µM (active) in test [3] and greater than 46 µM in test [6]. Moreover, the values for the activity change, negative = inhibition in test [2] and in test [4] were 0.818% and 3.03%, respectively. In addition, in test [5], the activity, negative = inhibition was 0.835%. In addition, the Potency result in [7], in test [8], in [10] and in test [14] was “inactive” in each case. For the same compound, the result in test [15] was inactive.

On to `Cn1cccc1C(=O)N1CCC2(CCCN(c3ncccn3)C2)CC1`, for which the Potency in test [1] was greater than 11.4 µM; in test [6], greater than 46 µM. Moreover, the activity change, negative = inhibition in test [2] is 7.97%; in test [4] it was 2.93%. Further, the Potency result in test [3], in test [7], in test [8], in [16], in test [17] and in [11] was “inactive” throughout. For the same compound, the activity, negative = inhibition in test [5] was -5.18%. The outcome in test [15] was inactive.

Regarding `Cc1noc(C)c1C(=O)N1CCC[C@@]2(CCN(Cc3ccc(C#N)cc3)C2)C1`, the Potency was greater than 11.4 µM in test [1] and greater than 46 µM in [6]. Besides, the activity change, negative = inhibition is -6.54% in [2] and 17.1% in [4]. The Potency entry in test [3], in [7], in test [8], in test [16], in test [9] and in test [17] was “inactive” each time. In test [11], the Potency entry is “inactive”. The activity, negative = inhibition in test [5] was 6.11%. Besides, in [15], the result was inactive.

Consider `COC(=O)N1CCC2(CC1)CN(C(=O)Nc1cccc(F)c1)C2`, for which the Potency was greater than 11.4 µM in test [1] and greater than 46 µM in test [6]. Further, the values for the activity change, negative = inhibition in test [2] and in [4] were -2.84% and 0.322%, respectively. In addition, the Potency entry in test [3], in test [7] and in test [8] was “inactive” each time. Further, in test [5], the activity, negative = inhibition was -2.22%. Besides, in test [15], the outcome was inactive.
